Results filed as inconclusive are left out. The source made the active and inactive calls. The call rests on the fitted dose curve; in most records, active means well fitted activation curve with a large enough effect; inconclusive means small, poorly fitted or top-dose-only effect; inactive means no such curve, though single readings can be large or run the other way.
assay: Confirmation Concentration-Response Assay for Enhancers of SMN2 Splice Variant Expression for Further Probe SAR; details: HEK293 SMN2 exon7-luciferase splicing reporter, luminescence, 30-36 h; series mostly up to 46.1 µM
Excerpt: NIH Chemical Genomics Center [NCGC] NIH Molecular Libraries Probe Production centers Network [MLPCN] MLPCN Grant: R03 MH084179-01 Assay Submitter (PI): Elliot Androphy NCGC Assay Overview: Spinal muscular atrophy (SMA) is caused by insufficient levels of the survival motor neuron protein SMN. The SMN locus on chromosome 5q13 contains two inverted copies of SMN called SMN1 and SMN2 which are 99% identical at the amino acid level. SMN1 is a fully functional protein and SMN2 skips exon 7 90% of the time. Skipping of exon 7 produces non-functional protein product. 10% of the SMN2 protein includes exon 7 and is fully functional. In the SMA disease state, mutations in the SMN1 locus are the cause of the disease state. Because only 10% of SMN2 is of the fully functional form, it is not sufficient to overcome the deficiency produced by the loss of the SMN1 product. A therapy that either increase the amount of SMN2 product made or to increase the inclusion of exon 7 has been proposed for the treatment of SMA. We have designed an assay to identify small molecules that can increase the amount of functional SMN2 product by appending a luciferase reporter gene after the native SMN2 gene, such that inclusion of exon 7 in the expressed product places the luciferase sequence in frame, thus generating functional luciferase enzyme.
NCGC Assay Protocol Summary: This screen utilizes a luciferase reporter gene assay, combining the promoter with the major portion of the native SMN2 cDNA (exons 1 -7, intron 8 , exon 8 fused to luciferase) stably expressed in HEK293 cells. Compounds that increase luciferase signal presumably enhance expression of the functional SMN2 splice variant. Passaging media contained DMEM w/ glutamax (+phenol red) 10% FCS, 1x pen/strep, 200 ug/ml hygro, 1x sodium pyruvate. Assay media contained DMEM w/ glutamax (-phenol red) 10% FCS, 1x pen strep, 1x pyruvate Sequence, Parameter, Value, Description (1) Cells, 5 uL, 2000 cells/well, 1536 TC treated White solid bottom plate (2) Time, 10-12 hours, 37C 5% CO2 (3) Compound, 23 nl, MLSMR Library (4) Control Compound, 23 nL, Sodium butyrate st 4.5mM (final) conc (5) Time, 30-36 hours, 37C 5% CO2 (6) Reagent, 3 ul, One Glo (TM) from Promega (7) Time, 5-15 minutes, Room temp (8) Detector, Viewlux: luminescent read, 60 second integration, high speed 2x binning Keywords: Spinal muscular atrophy, SMA, SMN2, high throughput screening, MLSMR, MLPCN, NIH Roadmap, qHTS and NCGC

Row | SMILES | Potency
1 | CN(C)c1cccc(-c2ncc(F)c(N3CCC(C(N)=O)CC3)n2)c1 | 2440 nM (active)
2 | NC(=O)C1CCN(c2nc(-c3cccc4ccccc34)cs2)CC1 | inactive
3 | O=C(c1ccccc1)N1CCN(c2nc(-c3ccc(Br)cc3)cs2)CC1 | inactive
4 | CS(=O)(=O)N1CCN(c2nc(-c3ccc(Br)cc3)cs2)CC1 | inactive
5 | CC(C)Oc1cccc(-c2cnc(N3CCC(C(N)=O)CC3)s2)c1 | 68.8 nM (active)
6 | NC(=O)C1CCN(c2nc(-c3ccccc3)cs2)CC1 | 3070 nM (active)
7 | NC(=O)C1CCN(c2ncnc(-c3ccc4c(c3)OCCCO4)n2)CC1 | 2440 nM (active)
8 | O=C(c1ccco1)N1CCN(c2nc(-c3ccc(Br)cc3)cs2)CC1 | inactive
9 | NC(=O)C1CCN(c2ncc(-c3ccc4c(c3)OCCO4)s2)CC1 | 86.7 nM (active)
10 | O=C(NCCCCc1ccccc1)C1CCN(c2nc(-c3ccc(Br)cc3)cs2)CC1 | inactive
11 | NC(=O)C1CCN(c2nc(-c3ccc4c(c3)OCO4)cs2)CC1 | 1370 nM (active)
12 | NC(=O)C1CCN(c2ncc(-c3ccc4c(c3)OCCCO4)s2)CC1 | 30.7 nM (active)
13 | Brc1ccc(-c2csc(N3CCNCC3)n2)cc1 | inactive
14 | NC(=O)C1CCN(c2nccc(-c3ccc4c(c3)OCCO4)n2)CC1 | 1090 nM (active)
15 | CCOc1ccc(-c2csc(N3CCC(C(N)=O)CC3)n2)cc1 | 3070 nM (active)
16 | O=C(O)C1CCN(c2nc(-c3ccc(Br)cc3)cs2)CC1 | 2440 nM (active)
17 | NC(=O)C1CCN(c2ncc(-c3ccc4c(c3)OC(F)(F)O4)s2)CC1 | 194 nM (active)
18 | c1c[nH]c(C2CCN(c3ncc(-c4ccc5c(c4)OCCCO5)s3)CC2)n1 | 2180 nM (active)
19 | NC(=O)C1CCN(c2nccc(Cl)n2)CC1 | inactive
20 | CC(C)Oc1cccc(-c2ccnc(N3CCC(C(N)=O)CC3)n2)c1 | 154 nM (active)

Row | SMILES | Potency
21 | CC(=O)N1CCN(c2nc(-c3ccc(Br)cc3)cs2)CC1 | 2440 nM (active)
22 | CC(=O)C1CCN(c2ncc(-c3cccc(N(C)C)c3)s2)CC1 | 2740 nM (active)
23 | NC(=O)C1CCN(c2ncc(-c3ccc(Br)cc3)s2)CC1 | 218 nM (active)
24 | CN(C)c1cccc(-c2nccc(N3CCC(C(N)=O)CC3)n2)c1 | 12200 nM (active)
25 | Brc1ccc(-c2csc(N3CCC(c4nn[nH]n4)CC3)n2)cc1 | 17300 nM (active)
26 | COc1cccc(-c2csc(N3CCC(C(N)=O)CC3)n2)c1 | 1090 nM (active)
27 | NC(=O)C1CCN(c2nc(-c3ccc4c(c3)CCO4)cs2)CC1 | 12200 nM (active)
28 | CN(C)c1cccc(-c2cnc(N3CCC(C(N)=O)CC3)s2)c1 | 24.4 nM (active)
29 | CN(C)c1cccc(-c2nnc(N3CCC(C(N)=O)CC3)s2)c1 | 218 nM (active)
30 | NC(=O)C1CCN(c2nc(-c3ccccc3[N+](=O)[O-])cs2)CC1 | 15400 nM (active)
31 | NC(=O)C1CCN(c2nccc(-c3ccc4c(c3)OCCCO4)n2)CC1 | 1540 nM (active)
32 | CCOC(=O)C1CCN(c2nc(-c3ccc(Br)cc3)cs2)CC1 | 4870 nM (active)
33 | NC(=O)C1CCN(c2nc(-c3ccc(C(F)(F)F)cc3)cs2)CC1 | 867 nM (active)
34 | Nc1nc(N)c2c(OCC3CCN(Cc4ccccc4F)CC3)cccc2n1 | inactive
35 | NC(=O)C1CCN(c2ncc(-c3cccc(F)c3)s2)CC1 | 1940 nM (active)
36 | COc1ccccc1-c1csc(N2CCC(C(N)=O)CC2)n1 | inactive
37 | NC(=O)C1CCN(c2nc(-c3ccc([N+](=O)[O-])cc3)cs2)CC1 | 5470 nM (active)
38 | Cc1ccc(-c2ccnc(N3CCC(C(N)=O)CC3)n2)cc1 | 308 nM (active)
39 | CC(C)Oc1ccc(-c2csc(N3CCC(C(N)=O)CC3)n2)cc1 | 3870 nM (active)
40 | CN(C)c1cccc(-c2cnc(N3CCC(C(N)=O)CC3)nc2)c1 | 547 nM (active)

— PubChem BioAssay AID488832 (National Center for Advancing Translational Sciences (NCATS), 2010)
